A selection: hits, their analogues and other compounds. The true share with any hit is near 1.3%.
GLD-1 TGE inh: GLD-1-TGE RNA interaction inhibition (C. elegans) | purified GLD-1 + fluorescein TGE RNA, fluorescence polarization | inhibition, % at 5.96 µM | hit rate 0.44% among 320,000 | AID 2280;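 active means percent inhibition above a per-plate cutoff, the plate mean of test compounds plus 3 SD, cut at about 30% in these data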;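 further: 0% = DMSO wells with GLD-1 and probe and 100% = wells lacking GLD-1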
MCL1-BIM inh: disrupts human MCL1 binding to BIM-BH3 peptide | Q07820 | GST-MCL1 / FITC-Bim-BH3 fluorescence polarization | inhibition, % at 10.9 µM | hit rate 0.68% among 320,000;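 active means inhibition above the mean inhibition of all tested compounds plus 3 SD, set per campaign, cut at about 40% in these data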;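 further: 0% = DMSO wells and 100% = unlabeled Bim-BH3 peptide control; higher means more loss of mP so more displacement of Bim peptide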
EBV gp42 block: blocks Epstein-Barr virus glycoprotein 42 binding; Q1HVG2; inhibition, % (tested at 21.74 µM); Fluorescence polarization binding assay, mP read-out; hit rate 0.42% among 220,000; in the data active means inhibition above about 50%
Target sequence (Q1HVG2 whole entry, looked up): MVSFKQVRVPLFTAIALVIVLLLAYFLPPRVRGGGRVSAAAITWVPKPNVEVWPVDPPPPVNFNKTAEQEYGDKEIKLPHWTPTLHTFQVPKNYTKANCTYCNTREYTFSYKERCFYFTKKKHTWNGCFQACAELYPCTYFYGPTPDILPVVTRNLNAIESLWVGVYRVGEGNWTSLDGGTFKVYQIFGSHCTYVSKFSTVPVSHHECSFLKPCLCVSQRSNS
Bcl-xL primary: inhibitors of human Bcl-xL. inhibition, % at 10.9 µM. hit rate 0.7% among 320,000. Q07817. GST-Bcl-xL / FITC-Bim BH3 peptide fluorescence polarization. AID 2129;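 active means inhibition above the mean of all tested compounds plus 3 SD, cutoff set per campaign, cut at about 30% in these data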;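 further: 0% = DMSO wells and 100% = unlabeled Bim-BH3 peptide competitor; inhibitors lower millipolarization by displacing the labeled peptide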
Target sequence (Q07817 whole entry, looked up): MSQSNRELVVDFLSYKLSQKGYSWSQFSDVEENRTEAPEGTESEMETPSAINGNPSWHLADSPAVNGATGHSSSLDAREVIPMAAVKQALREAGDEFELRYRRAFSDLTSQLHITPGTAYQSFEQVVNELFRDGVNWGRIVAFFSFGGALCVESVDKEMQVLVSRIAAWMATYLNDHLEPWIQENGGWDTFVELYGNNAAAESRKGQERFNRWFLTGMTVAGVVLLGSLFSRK
MEX-5 binding: C. elegans MEX-5 TCR-2 RNA binding activity; Q9XUB2; MEX-5/FITC-TCR2 RNA binding, fluorescence polarization; active compounds read low; activity score (negative = inhibition of binding), % at 10 µM; hit rate 0.38% among 300,000; AID 1832;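 active means inhibition past about -25% in most replicates, and total fluorescence under double the plate's negative control median, limit read from the data; inconclusive means replicates evenly split on the limit, or fluorescence at least double controls; inactive means too little inhibition in most replicates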;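 further: 0% = DMSO and -100% = 5 µM competing unlabeled TCR2 RNA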
BCLXL inh confirm: Bcl-xL (human) inhibition, MCL1 counter-screen confirmation; shares compounds with MCL1-BIM inh; GST-Bcl-xL / FITC-Bim BH3 peptide FP binding; inhibition, % at 10.9 µM; hit rate 54% among 1,700;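 active means inhibition above a cutoff equal to the mean inhibition of all tested compounds plus 3 SD, cut at about 30% in these data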;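 further: 0% = DMSO wells and 100% = unlabeled Bim BH3 control peptide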
MCL1 BIM confirm: MCL1-BIM-BH3 interaction inhibition, confirmation | shares compounds with MCL1-BIM inh | GST-MCL1 / FITC-Bim-BH3 fluorescence polarization | inhibition, % at 10.9 µM | hit rate 61% among 1,700 | AID 2168;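 active means inhibition above the average of all tested compounds plus 3 SD, cut at about 40% in these data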;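 further: 0% = DMSO wells and 100% = unlabeled Bim-BH3 control peptide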
GLD-1 TGE cf: confirmation of C. elegans GLD-1 TGE RNA binding inhibitors. inhibition, % at 5.96 µM. shares compounds with GLD-1 TGE inh. GLD-1/FL-TGE RNA fluorescence polarization, biochemical. hit rate 10% among 550;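 active means average inhibition across triplicates above the hit cutoff set in the primary screen, cut at about 32% in these data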;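 further: 0% = GLD-1 with RNA probe and DMSO and 100% = wells lacking GLD-1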
An asterisk follows results filed as active; ? = inconclusive; . = no result given; + = active, no number.

SMILES	GLD-1 TGE inh	MCL1-BIM inh	EBV gp42 block	Bcl-xL primary	MEX-5 binding	BCLXL inh confirm	MCL1 BIM confirm	GLD-1 TGE cf
Cc1cc2cc(C=C(C#N)C#N)c(Cl)nc2cc1C	163*	+	-16	193*	-3	27	27	.
CCN(C(=O)COC(=O)c1cc(-c2cccc3ccccc23)nc2ccccc12)C1CCS(=O)(=O)C1 (centres undefined)	39*	98*	-7	91*	.	50*	73*	12
CCn1c(=N)c(S(=O)(=O)c2ccc(C)cc2)cc2c(=O)n3ccccc3nc21	-8	6	-10	6	?	.	.	.
NC1=CC(=O)c2cccc3cccc1c23	118*	+	.	175*	-28*	156*	188*	.
CCOc1ccc(N2CC(C(=O)NCc3ccc4c(c3)OCO4)CC2=O)cc1 (centres undefined)	1	-3	.	-3	1	.	.	.
O=C(Nc1ccc(Cl)cc1)Nc1ccc(N2CCC(C(F)(F)F)CC2)nc1	38*	32	36	31*	-9	.	.	23
CCN1CCN(c2nc3c(C)cccn3c(=O)c2/C=C(\C#N)S(=O)(=O)c2ccc(Cl)cc2)CC1	5	12	-5	15	-12	.	.	.
COc1ccc(C)cc1C1=CC(=O)C[C@H](c2ccc(F)cc2)C1	34*	4	.	3	.	.	.	-5
O=c1cc(O)c2ccc(O)cc2o1	9	2	5	5	-8	.	.	.
O=C(O)CCNc1cc(N2CCN(C(=O)c3ccco3)CC2)c2noc3c2c1C(=O)c1ccccc1-3	37*	93*	.	78*	?	59*	-111	-216
CCOC(=O)N1CCN(c2c(N3CCN(c4ccccc4F)CC3)c(=O)c2=O)CC1	10	-8	-4	7	-1	.	.	.
O=C1CCN2C=Nc3cccc4ccc1c2c34	169*	+	137*	+	?	192*	+	.
Cc1[nH]c2ccccc2c1C(=O)C(C)OC(=O)c1ccccc1NCCO (centres undefined)	45*	-1	.	4	2	.	.	-1
COCCNc1ccc([N+](=O)[O-])cc1C(=O)Nc1cccc(C)n1	68*	4	1	5	-2	.	.	1
COc1cc(Cl)ccc1OCc1cc(C(=O)N(C)CCc2cnn(C)c2)no1	4	4	.	4	-2	.	.	.
O=[n+]1c2c(n([O-])c3cc(F)c(N4CCCC4)cc31)CCC2	161*	+	.	191*	?	186*	+	.
Cc1nc2c(O)cccc2cc1CO	6	7	-7	1	-5	.	.	.
COC(=O)CCCC1=CC2=CC(=O)C(C)(OC(=O)c3cccs3)C(=O)C2=CO1 (centres undefined)	93*	122*	.	105*	-49*	53*	69*	.
CCc1ccc(OCC(O)Cn2c(N3CCCCC3)nc3c2c(=O)[nH]c(=O)n3C)cc1 (centres undefined)	36*	-1	.	3	0	.	.	-3
N#Cc1c(Nc2ccccc2)c(/C=N/N=C/c2ccccc2)c[nH]c1=O	-1	-5	7	6	-4	.	.	.
O=C1C(Cl)=C(N2CCN(Cc3ccccc3)CC2)C(=O)N1Cc1ccccc1	34*	56*	-3	57*	-4	7	4	7
COc1ccc(N/C(=C(/C(Cl)=C(Cl)Cl)[N+](=O)[O-])n2nnc3ccccc32)cc1OC	37*	104*	12	97*	-7	30	21	.
CNC(=O)c1ccsc1NC(=O)CN1C(=O)CCC1=O	148*	155*	-1	144*	1	14	10	.
O=c1ccc(-c2ccc(S(=O)(=O)N3CCCCC3)o2)n[nH]1	7	-4	.	1	-3	.	.	.
CCOC(=O)CC(=O)CSc1nc(-c2cccnc2)cc(C)c1C#N	36*	62*	8	61*	-1	8	-1	3
SMILES	GLD-1 TGE inh	MCL1-BIM inh	EBV gp42 block	Bcl-xL primary	MEX-5 binding	BCLXL inh confirm	MCL1 BIM confirm	GLD-1 TGE cf
Cc1cccc2sc(N(CCN(C)C)C(=O)C3CCN(S(=O)(=O)c4cccs4)CC3)nc12	1	5	.	8	-2	.	.	.
CC(NCC(=O)Nc1cc(S(=O)(=O)N2CCOCC2)ccc1N1CCOCC1)c1ccco1 (centres undefined)	-4	0	.	0	.	.	.	.
COc1ccc(C2c3c(oc4ccc(Cl)cc4c3=O)C(=O)N2CCN2CCOCC2)cc1 (centres undefined)	5	5	-19	1	1	.	.	.
CCN1C(=O)c2cccc3c(N)ccc(c23)C1=O	+	+	.	+	?	+	+	.
COc1ccc(/C=C/C(=O)OCC(=O)Nc2c(C)cccc2C)cc1	5	6	-2	8	1	.	.	.
CN(C)S(=O)(=O)c1cccc(C(=O)NCC(C)(C)CNC(=O)c2cccc(S(=O)(=O)N(C)C)c2)c1	-1	-6	.	1	1	.	.	.
CC1(C)CC(=O)C2=C(C1)Nc1ccccc1S2	49*	59*	38	56*	?	56*	62*	19
Nc1ccc2nc(-c3ccccc3)c(-c3ccccc3)nc2c1	73*	60*	.	49*	-40*	63*	54*	.
Cn1c(=O)c2cc(NCc3ccccc3)nnc2n(C)c1=O	32*	44*	0	46*	-3	.	.	5
NS(=O)(=O)c1ccc(CCNC(=O)c2cc3ccccc3s2)cc1	-3	4	.	-1	-3	.	.	.
CSc1nc2nc3c(cc2c(=O)n1-c1ccccc1C)COC(C)(C)C3	46*	59*	-16	57*	-1	-4	0	-6
CCC(CNc1cc(OC)cc2cccnc12)NC1CCCCC1 (centres undefined)	33*	+	22	+	-11	50*	62*	-6
COc1ccc2c(/C=C/c3cc[n+](C)cc3)c[nH]c2c1	-92	-38	.	-16	?	.	.	.
O=C(OC(C(=O)Nc1ccc(Cl)c(C(F)(F)F)c1)c1ccccc1)C1=COCCO1 (centres undefined)	45*	5	-14	3	-1	.	.	5
Cn1c(=O)[nH]c2cc(Cl)cnc21	44*	73*	63*	65*	-32*	59*	69*	.
Cc1csc(SCc2c(C(=O)O)oc3ccccc23)n1	62*	125*	5	107*	1	6	4	-2
CN1C(=O)N(C)C2C1NC(=O)N2C (centres undefined)	5	3	-22	5	-2	.	.	.

High-throughput results as filed in PubChem BioAssay.
